# Test results reported in PubChem BioAssay (NCI).
# Compounds without any hit were thinned out: in the full panel of roughly 79,000, 15% have a hit. Values without a mark were called inactive. Activity calls are given as the source filed them. Rule as the data show it: active = growth inhibition above about 70%; inactive = the rest. Where a SMILES comes first, the peptide text is derived from it. [ ]: non-standard residue; d: D form. ξ: configuration not given here. ξD = NC(CC(=O)O)C(=O)O
# Assay: NCI Yeast Anticancer Drug Screen. Data for the mec2-1 strain (AID 157)
# Conditions: S. cerevisiae mec2-1 strain, at 5.0 µM (retest, dose inferred, filed as 0.5), hits give high values
# Summary of the method: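 Readout is yeast growth inhibition, normalised to vehicle-treated controls, in the mec2-1 strain exposed to compound.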
row,Structure (SMILES),growth inhibition
1,COC(=O)c1nc(=S)[nH]c(C(=O)OC)c1C(=O)c1ccc(Cl)c(Cl)c1,-1%
2,NC(=Nc1nc(-c2ccccn2)cc2ccccc12)c1ccccn1,54%
3,Cc1nc(Sc2nc3ccc([N+](=O)[O-])cc3s2)sc1C,-12%
4,NC(=S)Nc1ccc2c(c1)Cc1ccccc1-2,-4%
5,CN(C)CCN(C)CC(C)(C)C(=O)/C=C/c1ccc(Cl)c(Cl)c1,4%
6,CCCCCCCCCCCCCCCc1ccc(C(=O)C[n+]2ccccc2)cc1,23%
7,O=C(CCl)N(c1ccccc1)c1ccccc1,3%
8,CCOC(=O)C1=C(C(=O)c2ccccc2)C(c2cccc([N+](=O)[O-])c2)C(C(=O)c2ccccc2)=C(C(=O)OCC)N1,5%
9,CCN1CCCC(Nc2cc(C)nc(/N=C(/N)Nc3ccc(Cl)c(Cl)c3)n2)C1 (stereo not drawn),32%
10,CCc1cnc2ccccc2c1/C=C/c1ccc(N(C)C)cc1,9%
11,O=[N+]([O-])c1ccc2c(c1)Cc1ccccc1-2,-10%
12,Fc1ccc(NCCS)cc1,-27%
13,CCCCC(C=O)(C=C=C(C)C)CC (stereo not drawn),-2%
14,CN(C)c1ccc(/C=C/c2cc[n+](C)c(/C=C/c3ccc(N(C)C)cc3)c2)cc1,100% (active)
15,COc1cc([C@@H]2c3cc4c(cc3[C@H](OC3OC5COC(c6ccccc6)OC5C(O)C3O)[C@H]3COC(=O)[C@H]23)OCO4)cc(OC)c1OC (stereo partly drawn),-13%
16,OC(c1cc(-c2ccc(Cl)cc2)nc2c(Cl)cccc12)C1CCCCN1 (stereo not drawn),26%
17,CSc1nc(C)c(C(=O)CCN2CCN(c3ccccn3)CC2)s1,-3%
18,Cc1cc(C(=O)c2ccc(Cl)cc2)ccc1O,-4%
19,O=C(c1ccccc1)C(Br)C(Br)c1ccccc1 (stereo not drawn),27%
20,CCCCCCN(CCCCCC)CCCNc1nccc2ccccc12,-4%

row,Structure (SMILES),growth inhibition
1,CCCCCCCCCCCC[S+](C)CC(=O)[O-] (stereo not drawn),5%
2,COC(=O)C(=[N+]=[N-])C(=O)c1ccc([N+](=O)[O-])o1,10%
3,Cc1c(O)ccc(SC#N)c1C,2%
4,Oc1c(Cl)cc(Cl)cc1C(c1cc(Cl)cc(Cl)c1O)C(Cl)(Cl)Cl,0%
5,CCCCCCCCCCCCNCCCc1ccccc1,100% (active)
6,Nc1ccc(C(=O)/C=C/c2ccccc2)cc1,12%
7,NCC(=O)NC(CC(=O)O)C(=O)O (stereo not drawn) (H-Gly-[ξD]-OH),-6%
8,CN(C)c1ccc(C(=C2C=CC(=[N+](C)C)C=C2)c2ccc(N(C)C)cc2)cc1,99% (active)
9,O=C1c2ccccc2Cc2cccc(Cl)c21,6%
10,O=C/C=C/c1ccc([N+](=O)[O-])cc1,49%
11,O=C1c2ccccc2C(=O)c2c(O)c(Cl)cc(O)c21,2%
12,CN1CSC(=S)N(Cc2ccccc2)C1,-5%
13,CC(O)C(O)C(O)C(O)C(O)C(=O)NNc1ccccc1 (stereo not drawn),-1%
14,Cn1c(COC(=O)NC2CCCCC2)c(COC(=O)NC2CCCCC2)c2ccc3cc(Cl)c(Cl)cc3c21,-5%
15,NC(=S)N/N=C\c1nccc2c(N)cccc12,35%
16,Oc1cc(Cl)ccc1Cc1ccc(Cl)cc1O,99% (active)
17,CCCCCCCCCCCC(=O)OC(C)C(=O)NCCCC (stereo not drawn),0%
18,CCC(=O)c1cc([N+](=O)[O-])c(Br)s1,99% (active)
19,OC(Cc1cc(CC(O)(C(F)(F)F)C(F)(F)F)nc(CC(O)(C(F)(F)F)C(F)(F)F)c1)(C(F)(F)F)C(F)(F)F,1%

# Same assay, conditions: S. cerevisiae mec2-1 strain, at 50.0 µM (retest, dose inferred, filed as 5.0), hits give high values
row,Structure (SMILES),growth inhibition
1,COC(=O)c1nc(=S)[nH]c(C(=O)OC)c1C(=O)c1ccc(Cl)c(Cl)c1,98% (active)
2,NC(=Nc1nc(-c2ccccn2)cc2ccccc12)c1ccccn1,66%
3,Cc1nc(Sc2nc3ccc([N+](=O)[O-])cc3s2)sc1C,90% (active)
4,NC(=S)Nc1ccc2c(c1)Cc1ccccc1-2,3%
5,CN(C)CCN(C)CC(C)(C)C(=O)/C=C/c1ccc(Cl)c(Cl)c1,99% (active)
6,CCCCCCCCCCCCCCCc1ccc(C(=O)C[n+]2ccccc2)cc1,98% (active)
7,O=C(CCl)N(c1ccccc1)c1ccccc1,59%
8,CCOC(=O)C1=C(C(=O)c2ccccc2)C(c2cccc([N+](=O)[O-])c2)C(C(=O)c2ccccc2)=C(C(=O)OCC)N1,33%
9,CCN1CCCC(Nc2cc(C)nc(/N=C(/N)Nc3ccc(Cl)c(Cl)c3)n2)C1 (stereo not drawn),98% (active)
10,CCc1cnc2ccccc2c1/C=C/c1ccc(N(C)C)cc1,96% (active)
11,O=[N+]([O-])c1ccc2c(c1)Cc1ccccc1-2,-25%
12,Fc1ccc(NCCS)cc1,95% (active)
13,CCCCC(C=O)(C=C=C(C)C)CC (stereo not drawn),0%
14,CN(C)c1ccc(/C=C/c2cc[n+](C)c(/C=C/c3ccc(N(C)C)cc3)c2)cc1,95% (active)
15,COc1cc([C@@H]2c3cc4c(cc3[C@H](OC3OC5COC(c6ccccc6)OC5C(O)C3O)[C@H]3COC(=O)[C@H]23)OCO4)cc(OC)c1OC (stereo partly drawn),77% (active)
16,OC(c1cc(-c2ccc(Cl)cc2)nc2c(Cl)cccc12)C1CCCCN1 (stereo not drawn),55%
17,CSc1nc(C)c(C(=O)CCN2CCN(c3ccccn3)CC2)s1,100% (active)
18,Cc1cc(C(=O)c2ccc(Cl)cc2)ccc1O,-2%
19,O=C(c1ccccc1)C(Br)C(Br)c1ccccc1 (stereo not drawn),98% (active)
20,CCCCCCN(CCCCCC)CCCNc1nccc2ccccc12,14%

row,Structure (SMILES),growth inhibition
1,CCCCCCCCCCCC[S+](C)CC(=O)[O-] (stereo not drawn),70% (active)
2,COC(=O)C(=[N+]=[N-])C(=O)c1ccc([N+](=O)[O-])o1,99% (active)
3,Cc1c(O)ccc(SC#N)c1C,74% (active)
4,Oc1c(Cl)cc(Cl)cc1C(c1cc(Cl)cc(Cl)c1O)C(Cl)(Cl)Cl,100% (active)
5,CCCCCCCCCCCCNCCCc1ccccc1,99% (active)
6,Nc1ccc(C(=O)/C=C/c2ccccc2)cc1,58%
7,NCC(=O)NC(CC(=O)O)C(=O)O (stereo not drawn) (H-Gly-[ξD]-OH),-12%
8,CN(C)c1ccc(C(=C2C=CC(=[N+](C)C)C=C2)c2ccc(N(C)C)cc2)cc1,95% (active)
9,O=C1c2ccccc2Cc2cccc(Cl)c21,15%
10,O=C/C=C/c1ccc([N+](=O)[O-])cc1,100% (active)
11,O=C1c2ccccc2C(=O)c2c(O)c(Cl)cc(O)c21,26%
12,CN1CSC(=S)N(Cc2ccccc2)C1,76% (active)
13,CC(O)C(O)C(O)C(O)C(O)C(=O)NNc1ccccc1 (stereo not drawn),37%
14,Cn1c(COC(=O)NC2CCCCC2)c(COC(=O)NC2CCCCC2)c2ccc3cc(Cl)c(Cl)cc3c21,8%
15,NC(=S)N/N=C\c1nccc2c(N)cccc12,89% (active)
16,Oc1cc(Cl)ccc1Cc1ccc(Cl)cc1O,100% (active)
17,CCCCCCCCCCCC(=O)OC(C)C(=O)NCCCC (stereo not drawn),18%
18,CCC(=O)c1cc([N+](=O)[O-])c(Br)s1,100% (active)
19,OC(Cc1cc(CC(O)(C(F)(F)F)C(F)(F)F)nc(CC(O)(C(F)(F)F)C(F)(F)F)c1)(C(F)(F)F)C(F)(F)F,100% (active)
